Reference: PubChem BioAssay (NCATS)
Calls of active or inactive are those of the source. The rule behind the calls is not given here.

What follows are compounds tested on HIV-1 nucleocapsid protein NCp7 (binding to TG oligonucleotide) (assay: HIV Nucleocapsid (AID 346;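 note: potency is for inhibitors that block NC binding and lower polarization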)). Conditions: HIV-1 NC / fluorescein-TGTGTGTG probe, fluorescence polarization.
Outline: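 Fluorescence polarization readout: labelled TG4xF oligo (10 nM) with 100 nM nucleocapsid protein, high-salt (250mM NaCl) Hepes pH 7.5 buffer containing zinc and fresh reducing agents. Compounds added by pin tool; incubation 1 hr, room temperature.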
Potency is the fitted concentration of half-maximal effect.

Row | Compound | Potency
1 | Cc1cccc(CNc2nc(-c3cccc(NS(C)(=O)=O)c3)nc3ccccc23)c1 | > 20 µM (inactive)
2 | COc1cccc(-c2cncnc2Nc2ccccc2)c1 | > 20 µM (inactive)
3 | COc1cccc(-c2nccc(N(C)Cc3ccco3)n2)c1 | > 20 µM (inactive)
4 | CCNc1ncc2nc(-c3ccccc3)c(=O)n(Cc3cccc(OC)c3)c2n1 | > 20 µM (inactive)
5 | CC(C)CN1CC2(CCN(C(=O)c3cnccn3)CC2)C1 | > 20 µM (inactive)
6 | N#CCCn1c(=O)cnc2cnc(Oc3ccccc3)nc21 | > 20 µM (inactive)
7 | Cc1cccc(CNc2cc(-c3ccc(N(C)C)cc3)ncn2)c1 | > 20 µM (inactive)
8 | CCNc1ncc2nc(-c3ccc(F)cc3)c(=O)n(-c3ccc(OC)cc3)c2n1 | > 4 µM (inactive)
9 | COc1ccc(CNc2ncnc3ccc(-c4c(C)noc4C)cc23)c(OC)c1 | > 20 µM (inactive)
10 | Cc1ccccc1-c1cc(NCc2ccccc2)ncn1 | > 20 µM (inactive)
